Test results: PubChem BioAssay (Tox21)
Values joined by “and” are separate entries in the source; they are usually repeats but may differ in a detail not shown here. Equal values may be shown once. Results filed as inconclusive are left out. A call without a number means that no potency is given here. Some structures have more than one record in an assay (separate samples or runs), and their calls can disagree. Active and inactive are the calls of the source. The call rests on the fitted dose curve; in most records, active means well fitted inhibition curve with a large enough effect in the repeat runs; inconclusive means weak or mixed curves; inactive means no such curve, though single readings can be large or run the other way.

molecular target: Cytochrome P450 2D6 (Homo sapiens) (UniProt P10635); experiment: Cytochrome P450 Family 2 Subfamily D Member 6 (CYP2D6) small molecule antagonists: luciferase reporter qHTS assay (AID 1671196); settings: P450-Glo CYP2D6 enzyme assay, luciferin luminescence, 1 h; series mostly up to 115 µM; further: nearly all actives have a fitted effect of over 50% in size
Source text: U.S. Tox21 Program National Center for Advancing Translational Sciences [NCATS] U.S. Environmental Protection Agency [EPA] National Institutes of Environmental Health Sciences [NIEHS] National Toxicology Program [NTP] U.S. Food and Drug Administration [FDA] Tox21 Assay Overview: Cytochrome P450 (CYP) enzymes are membrane-bound hemeproteins that play a key role in metabolism of drugs and xenobiotics. Evaluation of the effect of chemicals on CYP isozymes is useful to minimize the adverse drug reactions and toxicities in drug development process. Tox21 chemicals were tested for their effect on CYP enzyme activities by using P450-Glo (TM) screening systems (Promega Corporation, Madison, WI). These systems provide a luminescent method containing proluciferin substrates and are converted to luciferin products by CYP isozymes. The luciferin products formed are detected with a luciferin detection reagent, and the amount of light produced is proportional to CYP activity. P450-Glo (TM) CYP2D6 screening system (Catalog. No. V9890) was used to detect the compounds that interfere in CYP2D6 activity.
Tox21 Assay Protocol Summary: Two ul of enzyme-substrate mix was dispensed into medium binding white/solid 1536-well plates (Greiner Bio-One North America Inc., Monroe, NC) using a BioRaptr Flying Reagent Dispenser (FRD, Beckman Coulter, Brea, CA). […] The assay plates were incubated at room temperature for 10 min. Then 2 ul of NADPH regeneration solution was added to each well of the assay plates using an FRD and incubated at room temperature for 1 h. The reaction was stopped by adding 4 ul of detection reagent using an FRD and after 20 min incubation at room temperature the luminescence signal was measured using a ViewLux plate reader (Perkin Elmer, Shelton, CT). Data were expressed as relative luminescence units.
Potency means the concentration at half of the fitted maximal effect.

Chain of Cytochrome P450 2D6 (Homo sapiens) (P10635 whole entry, looked up): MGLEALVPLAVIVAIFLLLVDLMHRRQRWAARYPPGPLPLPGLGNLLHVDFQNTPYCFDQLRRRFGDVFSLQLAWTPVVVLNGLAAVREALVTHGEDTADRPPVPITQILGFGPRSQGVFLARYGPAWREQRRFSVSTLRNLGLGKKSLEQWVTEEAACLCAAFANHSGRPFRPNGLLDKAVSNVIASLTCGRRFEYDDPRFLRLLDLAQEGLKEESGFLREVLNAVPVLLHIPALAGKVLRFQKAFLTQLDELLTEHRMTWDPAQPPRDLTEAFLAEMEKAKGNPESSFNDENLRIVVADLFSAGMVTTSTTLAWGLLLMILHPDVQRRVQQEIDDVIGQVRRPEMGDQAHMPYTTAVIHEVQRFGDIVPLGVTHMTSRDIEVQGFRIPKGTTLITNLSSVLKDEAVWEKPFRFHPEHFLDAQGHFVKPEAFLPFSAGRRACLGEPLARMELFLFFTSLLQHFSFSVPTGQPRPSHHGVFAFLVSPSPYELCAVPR

Compound	Potency
ClC/C=C/CCl	62.8 µM (active) and inactive
[Na+]	inactive
CN(Cc1cnc2nc(N)nc(N)c2n1)c1ccc(C(=O)N[C@@H](CCC(=O)O)C(=O)O)cc1	inactive
Nc1ccc(N)c(Cl)c1	12.6 µM (active) and 22.4 µM (active)
CC[C@]12CCCN3CCc4c(n(c5ccccc45)[C@@](O)(C(=O)OC)C1)[C@@H]32	10 µM (active) and 8.71 µM (active)
C=CCOC(=O)C(=C)C	inactive
NCCOCCO	inactive
Cc1ccc(S(=O)(=O)NCl)cc1	inactive
CCCN1C=CN(C)C1	inactive
O=[Se](O)O	inactive
c1ccc2cc3ccccc3cc2c1	inactive
Brc1nc2ccccc2s1	inactive
O=C(O)c1ccc(O)cc1	inactive
CCC(=O)O[C@H]1[C@H](O[C@@H]2[C@@H](C)[C@H](O[C@H]3C[C@@](C)(OC)[C@@H](O)[C@H](C)O3)[C@@H](C)C(=O)O[C@H](CC)[C@@](C)(O)[C@H](O)[C@@H](C)C(=O)[C@H](C)C[C@@]2(C)O)O[C@H](C)C[C@@H]1N(C)C	inactive
CCCOCCO	inactive
[O-]/[N+](=N\O)c1ccccc1	inactive
CC(=O)[C@H]1CC[C@H]2[C@@H]3CC=C4C[C@@H](O)CC[C@]4(C)[C@H]3CC[C@]12C	inactive
CC(C)=CCO	inactive
CCCCCCCCCCCCO	inactive
Nc1ccc(O)c(N)c1	35.3 µM (active) and 31.7 µM (active)

Compound	Potency
CC(=O)O[C@]1(C(C)=O)CC[C@H]2[C@@H]3C=C(C)C4=CC(=O)CC[C@]4(C)[C@H]3CC[C@@]21C	inactive
CCCCCCCCCCC(CO)CCCCCCCC (stereo not given)	inactive
C=C[Si](OCCOC)(OCCOC)OCCOC	28.4 µM (active) and inactive
CC(=O)[C@@]1(O)CC[C@H]2[C@@H]3C[C@H](C)C4=CC(=O)C=C[C@]4(C)[C@@]3(F)[C@@H](O)C[C@@]21C	inactive
O=C1CCc2ccccc2O1	inactive
Nc1ccc2c(O)cc(S(=O)(=O)O)cc2c1	35.6 µM (active) and 71 µM (active)
Cc1ccc(N)c([N+](=O)[O-])c1	39.4 µM (active) and inactive
CCCCCCCCCCCCCO	inactive
Cc1ccc2c(c1)C(=O)OC2=O	inactive and 6.33 µM (active)
CCOC(=O)C(C)Oc1ccc(Oc2cnc3cc(Cl)ccc3n2)cc1 (stereo not given)	32.5 µM (active)
CCCCCCCC/C=C\CCCCCCCC(=O)O	inactive
O=C1OC2(c3ccccc31)c1cc(I)c(O)c(I)c1Oc1c2cc(I)c(O)c1I	28.3 µM (active) and 36 µM (active)
CC(=O)OC(C)C	inactive
O=Cc1ccccc1C=O	inactive
C=CCNCC=C	inactive
C[C@]12CC[C@@H]3c4ccc(O)cc4CC[C@H]3[C@@H]1CC[C@@H]2O	8.92 µM (active) and inactive
C=C1C[C@H]2[C@@H]3C=C(C)C4=CC(=O)CC[C@]4(C)[C@H]3CC[C@]2(C)[C@@]1(OC(C)=O)C(C)=O	inactive
Oc1ccc(C(c2ccc(O)cc2)C(Cl)(Cl)Cl)cc1	inactive
CC(C)[C@@H]1CC[C@@H](C)CC1=O	inactive
CN(C)C	inactive
